# The full list was thinned out, with hits kept by preference.
# GluA2 TARP mod: GluA2-stargazin AMPA receptor complex modulation; calls only at 30 µM; HEK293 GluA2+stargazin, membrane potential dye (FDSS), glutamate EC50; hits were called plate by plate, in both directions; 40,000 tested, 3.5% active; O88602+P19491;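 active = any of four per-well response measures lying three or more SD from its plate-wide compound average, in either direction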
# GIRK2 act: GIRK2 channel activators by thallium flux. HEK293 GIRK2/NPY4 cells, thallium flux fluorescence. activation (% efficacy), % for hits at 37.5 µM. 34,000 tested, under 10 active;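 active = primary screen hit, no activity in plain HEK293 cells, and in GIRK2-only cells above 5% efficacy rising with concentration; inactive = the rest, including fluorescent compounds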;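 also: efficacy is normalized control-subtracted fluorescence 15 s after thallium addition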
# Target sequence (P48051 whole entry, looked up): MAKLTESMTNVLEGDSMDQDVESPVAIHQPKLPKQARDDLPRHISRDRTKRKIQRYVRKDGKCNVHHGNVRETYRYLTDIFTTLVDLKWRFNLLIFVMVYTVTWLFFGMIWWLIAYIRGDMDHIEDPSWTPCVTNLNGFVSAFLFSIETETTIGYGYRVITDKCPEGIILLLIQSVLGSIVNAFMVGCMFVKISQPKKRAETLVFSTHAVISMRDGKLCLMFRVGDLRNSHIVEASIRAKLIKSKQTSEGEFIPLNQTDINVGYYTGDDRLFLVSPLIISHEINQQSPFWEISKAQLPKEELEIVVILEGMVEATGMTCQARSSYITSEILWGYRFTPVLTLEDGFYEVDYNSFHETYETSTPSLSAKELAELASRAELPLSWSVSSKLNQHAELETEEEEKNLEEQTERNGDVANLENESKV
# Active calls of the source: *; i = inactive; / = no result shown; + = active, no number; [ ] = another dose, or the depositor's remark.
SMILES,GluA2 TARP mod,GIRK2 act
Cc1ccc(NC(=O)/C=C2\SC(=O)N(CC(=O)Nc3ccc(S(N)(=O)=O)cc3)C2=O)cc1,i,/
COCCn1c(=NC(=O)c2ccno2)sc2cc(F)cc(F)c21,+,i
Cc1ccc(C)c(OCC(=O)Nc2c(C)cccc2C(C)C)c1C,+,i
COc1ccc(N2CCN(C(=O)/C=C/c3ccc4c(c3)OCO4)CC2)nn1,/,i
CCCCS(=O)(=O)N1CCN(c2ccc(-n3nc(C)c(C)c3C)nn2)CC1,i,i
CCOc1ccc(Br)cc1S(=O)(=O)NCc1ccccn1,i,/
Cc1cc(C)c2c(n1)nn1c(NCc3ccccn3)cc(C)nc21,i,i
Cc1ccc(S(=O)(=O)N(C)c2c(C)ccc(S(=O)(=O)NCc3cccnc3)c2C)cc1,i,i
COc1ccc(Cl)cc1NC(=O)Cn1ncn2nc3c(c2c1=O)CCCC3,+,i
Cc1cc([N+](=O)[O-])ccc1NC(=O)c1ccc(=O)n(Cc2ccccc2)c1,i,i
COc1ccc(Cl)cc1NC(=O)Cn1nc(-c2ccco2)ccc1=O,i,i
COc1cccc(C(=O)Nc2nc3ncccc3cc2-c2ccccc2)c1,+,i
CC1CCN(c2ccc(N3CCN(C(=O)C4CCCCC4)CC3)nn2)CC1,i,i
Cc1ccc(-c2cc(=O)n(CC(=O)N3CCCc4cc(C)ccc43)cn2)cc1,i,i
COc1ccccc1-c1cc(C(=O)O)c2[nH]c(-c3ccccc3)nc2n1,/,i
CCCCN1C(=O)c2cccc3c(NC(=O)CCCS(=O)(=O)c4ccc(C)cc4)ccc1c23,i,i
COc1ccc(-n2nnnc2SC(C)C(=O)Nc2cccc(Cl)c2)cc1 (stereo not drawn),i,/
COc1ccc(CCNC(=O)CSc2ccnc3c2c(=O)n(C)c(=O)n3C)cc1OC,i,i
O=C(Nc1cc(C(F)(F)F)ccc1Cl)c1ccc(=O)n(Cc2cccc(F)c2)n1,i,i
CCOc1cn(-c2ccc(F)cc2)nc1C(=O)N1CC(C)CC(C)C1 (stereo not drawn),+,i
O=S(=O)(NCCC(O)c1cccs1)c1ccc(OC(F)(F)F)cc1 (stereo not drawn),+,i
CCOC(=O)N(C)Cc1nc2ccccc2n1Cc1c(F)cccc1Cl,+,/
COCCn1c(-c2ccc(F)cc2)nc2c(c(=O)c3ccccc3n2C)c1=O,i,/
COc1ccc(NC(=O)CCc2ccccc2)cc1N1CCCCC1=O,i,i
COc1cc(C(C)=O)ccc1OCC(=O)N1CCN(c2ccc3nncn3n2)CC1,+,i
SMILES,GluA2 TARP mod,GIRK2 act
N#C/C(=C\N1CCN(Cc2ccc3c(c2)OCO3)CC1)C(=O)NCc1ccccc1,i,i
COc1ccc(S(=O)(=O)Nc2ccc3c(c2)CCCN3C(=O)c2ccccc2)cc1,i,/
CCN(CC)c1ccc(NC(=O)c2csc3c2CCCC3)cc1,i,/
CCNC(=O)C1CCN(c2cc(SCC(=O)Nc3cc(C)ccc3C)ncn2)CC1,i,i
COC(=O)c1cccc(NC(=O)c2nnn(-c3ccccc3F)c2C)c1,+,i
CN(C)c1ccc(/C=C2\SC(=S)N(c3ccc(O)cc3)C2=O)cc1,+,/
CCCCS(=O)(=O)N1CCN(c2ccc(Nc3cccc(C)n3)nn2)CC1,+,i
COc1ccc(CNC(=O)Cn2nc3c(c2NC(=O)c2ccco2)CSC3)cc1,i,i
COc1cc(C(=O)Nc2cc3c4c(c2)CCN4C(=O)CC3)cc(OC)c1OC,i,i
COc1ccccc1-c1cnn2c(N3CCN(CC#N)CC3)cc(C)nc12,i,i
CN1CCN(c2nc3c(c(=O)n(C)c(=O)n3C)n2CC(O)COc2ccccc2)CC1 (stereo not drawn),+,/
CC(C)(C)n1ncc2c(=O)n(NC(=O)C(c3ccccc3)c3ccccc3)cnc21,i,i
Cc1cc(C)cc(-n2ccnc(SCC(=O)Nc3c(C)cc(C)cc3C)c2=O)c1,+,/
COc1ccc(-c2ccc(C)c(NS(=O)(=O)c3ccc(NC(=O)C(C)C)cc3)c2)nn1,+,i
COc1ccc(CCNC(=O)Cc2csc(NC(=O)C(C)(C)C)n2)cc1,i,/
COc1cn(CC(=O)NC2CCCCC2)c(CSc2nccc(C)n2)cc1=O,i,i
COc1ccc(NC(=O)CSC2=NC(C)(C)N=C2c2ccccc2)cc1OC,i,i
O=C(NCc1n[nH]c(=O)c2ccccc12)c1cc(=O)c2ccccc2o1,+,i
Cc1cc(NC(=O)C(=O)NCC2(c3cccs3)CCCC2)c2ccccc2n1,/,6.0%*[75 µM]
Cc1cc(C)c2nc(NC(=O)c3cc(C)no3)sc2c1,i,i
CSc1ncccc1C(=O)N1CCC(CNC(=O)c2ccccc2Br)CC1,i,i
O=C(Nc1ccccc1-c1nc2ccccc2[nH]c1=O)c1ccccc1,i,/
COc1cc(/C=C/C(=O)NCCc2ccsc2)cc(OC)c1OC,i,i
O=C(c1cc(=O)c2ccccc2o1)N(C(=O)N1CCCCC1)c1ccc(Cl)cc1,+,/
CCCn1c(=O)c2c(nc3n(-c4cc(OC)ccc4OC)c(-c4ccccc4)cn23)n(C)c1=O,+,/
SMILES,GluA2 TARP mod,GIRK2 act
Cn1c(=O)c2c(SCC(=O)NC(C)(C)C)ccnc2n(C)c1=O,i,i
CCOc1ccc(OCCNC(=O)c2cc3cccc(OCC)c3oc2=O)cc1,i,i
COc1ccc(Cl)c2sc(N3CCN(C(=O)Nc4ccc5c(c4)OCO5)CC3)nc12,i,i
CC(C)(C)C(=O)Nc1sc2c(c1C#N)CCN(Cc1ccccc1)C2,+,i
CC12CCC(C(=O)Nc3ccccc3-n3cccc3)(CC1=O)C2(C)C (stereo not drawn),+,/
CCSc1nnc(NC(=O)Cn2c(-c3cnccn3)nc3ccccc32)s1,i,i
Cc1cc(C)c(S(=O)(=O)NCCCn2nc(-c3cccs3)ccc2=O)cc1C,i,i
CCCNC(=O)C(=O)NCCc1ccc2c(c1)CCCN2C,i,/
COc1ccc(OC)c(-c2ccc(=O)n(CCNC(=O)Nc3cc(C)cc(C)c3)n2)c1,+,i
COc1ccc(Nc2nc(C)c([N+](=O)[O-])c(N3CCCC3)n2)c(OC)c1,i,i
O=C(CSc1ccc(NC(=O)c2cccs2)nn1)Nc1ccc2c(c1)OCO2,i,i
COc1ccc(C(=O)Nc2nnc(-c3ccccc3OC)o2)cc1OC,+,/
CCC(=O)Nc1ccc(SCc2cccc(F)c2)nn1,/,i
O=C(COc1ccccc1C1CC(c2ccccc2)=NN1C(=O)c1ccccc1)NCCO (stereo not drawn),+,/
COc1cccc(NC(=O)C(C)Sc2nnnn2-c2ccc(C)cc2)c1 (stereo not drawn),i,/
COc1ccc(-n2nc3c(c2NC(=O)C(=O)NCc2ccco2)CS(=O)(=O)C3)cc1,+,i
Cn1ccc(C(=O)N(Cc2cccnc2)c2nc3c(Cl)cccc3s2)n1,i,i
CC(C)Sc1ccc(CC(=O)NC2CCCC(O)C2)cc1 (stereo not drawn),i,i
CCOC(=O)c1ccc(N2C(=S)N(c3ccccc3)C3CS(=O)(=O)CC32)cc1 (stereo not drawn),i,i
COc1ccc(-c2ccc(SCc3ccncc3)nn2)cc1OC,i,/
CCOc1cc(C(=O)NCC2COC3(CCCCC3)O2)cc(OCC)c1OCC (stereo not drawn),i,i

# Assay outcomes (PubChem)
